Measured values reported in PubChem BioAssay AID504834 (National Center for Advancing Translational Sciences (NCATS), 2011).
Out of some 320,000 compounds screened, about 22,000 (6.9%) were called active. Inconclusive results (about 27%) are left out. This is one part of a sample in which actives are shown more often than they occur. A number with no mark means an inactive call. Calls follow the shape of the dose curve; as a rule, active = well fitted inhibition curve with a large enough effect; inconclusive = small, poorly fitted or top-dose-only effect, or another doubt; inactive = no such curve, though single readings can be large or run the other way.
% is scaled to controls: 0 for no effect and ±100 for the full control effect; potency is read from the fitted curve at half-maximal effect.

Assay: Primary qHTS for delayed death inhibitors of the malarial parasite plastid, 96 hour incubation
Details: P. falciparum luciferase reporter growth; series mostly up to 28.7 µM; activity change, negative = inhibition: at the top concentration
How it was run: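 Two parasite generations (96 h, 37 C, 5% CO2) of compound exposure in infected erythrocytes (0.05% parasitemia, 2% hematocrit). Luciferase-reporter P. falciparum; decreased luminescence indicates inhibited growth, aimed at apicoplast-acting delayed death.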
For `Cc1ccc(-n2ncc3c(=O)n(-c4ccc(C)c(C)c4)c(-c4ccco4)nc32)cc1`, the Potency was 9.28 µM (active). In the case of `CNC(=O)COC(=O)c1cc(-c2ccc(OC)cc2)nc2ccccc12`, the “activity change, negative = inhibition” value is reported as 65.2%. In the case of `COc1ccc(C(C(=O)NC(C)(C)C)N(C(=O)Cn2nnc3ccccc32)c2ccc(C(C)=O)cc2)cc1O` (configuration not stated), the “activity change, negative = inhibition” value is reported as -0.944%. For `CCOc1ccc(S(=O)(=O)NCCC(=O)N2CCCCCCC2)cc1`, the “activity change, negative = inhibition” value was -1.38%. In the case of `O=C(NC(C(=O)NCCN1CCOCC1)C12CC3CC(CC(C3)C1)C2)C1CCCCC1` (configuration not stated), the “activity change, negative = inhibition” value is reported as -25.7%. In the case of `Cc1cccc(-n2ncc(Cl)c(Cl)c2=O)c1`, the “activity change, negative = inhibition” value is reported as -4.47%. In the case of `CCOC(=O)C1(C(F)(F)F)N=C(N(C)C)OC(N(C)C)=N1`, the Potency is reported as 4.15 µM (active). In the case of `Cc1cc(C)cc(OCC(=O)NC(C)c2ccccc2)c1` (configuration not stated), the “activity change, negative = inhibition” value is reported as -4.04%. For `CCN(CCNC(=O)C1=C(C)C(=O)OC12CCC(C)CC2)c1ccccc1` (configuration not stated), the “activity change, negative = inhibition” value was -21%. For `Cc1cccc(C(=O)OC(C)CN2CCN(C)CC2)c1` (configuration not stated), the “activity change, negative = inhibition” value was 46.6%. In the case of `CCN(CC)c1ccc(NC(=O)CN2CCN(c3ccccn3)CC2)cc1`, the “activity change, negative = inhibition” value is reported as 33.8%. In the case of `Cc1ccc(-c2nn(C(C)(C)C)c3ncnc(N)c23)cc1`, the Potency is reported as 2.33 µM (active). With `CC1CCC2CCCCC2N1C(=O)c1cc([N+](=O)[O-])cc([N+](=O)[O-])c1` (configuration not stated) the “activity change, negative = inhibition” value was -2.82%. In the case of `CN(CCOc1ccc(Br)cc1)CC(=O)Nc1cccc(S(=O)(=O)NC2=NCCC2)c1`, the “activity change, negative = inhibition” value is reported as -7.64%. For `CN(C)c1nc(Nc2ccc(Cl)c(Cl)c2)nc(N(C)C)n1`, the “activity change, negative = inhibition” value was -16.4%. In the case of `O=C(N/N=C/c1cccc(Br)c1)c1ccc(N2CCCC2=O)cc1`, the “activity change, negative = inhibition” value is reported as 11.4%. For `Cc1ccc(S(=O)(=O)NNC(=O)Nc2cccc3ccccc23)cc1`, the Potency was 1.85 µM (active). For `CCOC(=O)CN1CCC(c2ccccc2)CC1`, the “activity change, negative = inhibition” value was -21.3%. For `COc1cccc(NC(=O)CSc2nnc(-c3cccnc3)o2)c1`, the “activity change, negative = inhibition” value was 57.6%. With `Cc1ccccc1Nc1c([N+](=O)[O-])ccc2nonc12` the “activity change, negative = inhibition” value was 37.9%. In the case of `O=C(Nc1ccccc1Cl)Nn1cnnc1`, the “activity change, negative = inhibition” value is reported as 22.9%. With `Cc1cc(NC(=O)CCS(=O)(=O)c2ccc(F)cc2)no1` the “activity change, negative = inhibition” value was 17.5%. In the case of `Cc1cc(C)c2[nH]c(=O)c(C(c3nnnn3Cc3ccc4c(c3)OCO4)N3CCCC3)cc2c1` (configuration not stated), the “activity change, negative = inhibition” value is reported as 0%. For `O=C(CNC(=O)c1ccccc1Br)NCCSc1ccc(Br)cc1`, the “activity change, negative = inhibition” value was 9.38%. With `CCS(=O)(=O)NCCc1ccc(OC)c(OC)c1` the “activity change, negative = inhibition” value was 7.66%. With `O=C(CCl)Nc1ccc(Sc2ccc(NC(=O)CCl)cc2)cc1` the Potency was 1.85 µM (active). For `CC(Sc1nnc(COc2ccccc2)n1-c1ccccc1)C(=O)O` (configuration not stated), the “activity change, negative = inhibition” value was -4.37%. In the case of `O=C(COC(=O)c1ccc(N2CCCC2=O)cc1)c1ccc(OC(F)F)cc1`, the “activity change, negative = inhibition” value is reported as -2.98%. For `CC1CN(C(=O)CCC(=O)NC2CCN(Cc3ccccc3)CC2)c2ccccc2O1` (configuration not stated), the “activity change, negative = inhibition” value was 4.48%. In the case of `O=C(O)c1ccccc1NC(=O)c1ccccc1-c1ccccc1C(=O)O`, the “activity change, negative = inhibition” value is reported as -44%. With `Cc1ccccc1OCCC(=O)OCC(=O)NCCc1ccc(S(N)(=O)=O)cc1` the “activity change, negative = inhibition” value was -16.7%. With `O=C(Nc1cccc(Br)c1)c1ccc2snnc2c1` the “activity change, negative = inhibition” value was -23.8%. For `Fc1ccc(CNc2nc3ccccc3n3nnnc23)cc1`, the Potency was 14.7 µM (active). For `Cc1ccc(C(=O)N2CCN(C3CCCCC3)CC2)s1`, the “activity change, negative = inhibition” value was 138%. With `CCc1ccc(OCC(=O)OC(C)C(=O)NC2CC2)cc1` (configuration not stated) the “activity change, negative = inhibition” value was 0.306%. With `COc1ccc(C)cc1NC(=O)CCCN1C(=O)NC(C)(C)C1=O` the “activity change, negative = inhibition” value was 32%. For `CCOC(=O)N1CCN(C(=O)CSc2nnc(-c3c[nH]c4ccccc34)n2CCOC)CC1`, the “activity change, negative = inhibition” value was 0.202%. In the case of `O=[N+]([O-])c1ccccc1Nc1ccc(O)cc1`, the “activity change, negative = inhibition” value is reported as 0%. In the case of `O=[N+]([O-])c1cccc(S(=O)(=O)N2CCCCCC2)c1`, the “activity change, negative = inhibition” value is reported as 10.5%. For `CCC1(C(=O)c2ccccc2)C(c2cccc([N+](=O)[O-])c2)C1(C(=O)OC)C(=O)OC` (configuration not stated), the Potency was 13.1 µM (active). With `COc1cccc(CN2CCCC(C(=O)c3ccccc3SC)C2)c1O` (configuration not stated) the Potency was 1.65 µM (active). In the case of `CCN(C(=O)COC(=O)c1sccc1C)c1c(N)n(Cc2ccccc2)c(=O)[nH]c1=O`, the “activity change, negative = inhibition” value is reported as -27.9%. With `Cc1ccc(N(CC(=O)NCC2CCCO2)C(=O)CNS(=O)(=O)c2ccc(Cl)cc2)cc1` (configuration not stated) the “activity change, negative = inhibition” value was -13.8%. For `CC1=C(C(=O)OCc2ccccc2)C(c2ccc(C(F)(F)F)cc2)NC(=O)N1CCCCCC(=O)O` (configuration not stated), the Potency was 13.1 µM (active). For `Cc1c(C=O)n(C)n(-c2ccccc2)c1=O`, the “activity change, negative = inhibition” value was 30.2%. With `COc1cc(-c2cc(C(=O)OCC(=O)Nc3ccc4c(c3)OCO4)c3ccccc3n2)cc(OC)c1OC` the “activity change, negative = inhibition” value was 9.38%. With `CC(C)CNC(=O)C(=O)NCC(c1ccc2c(c1)OCO2)N1CCOCC1` (configuration not stated) the “activity change, negative = inhibition” value was 80.6%. In the case of `C[N+]1(C)CCOC(O)(c2ccc(-c3ccc(C4(O)C[N+](C)(C)CCO4)cc3)cc2)C1` (configuration not stated), the Potency is reported as 5.86 µM (active). With `Cc1ccc(C)c(C(=O)N2CCC(n3nccc3NC(=O)C3CC3)CC2)c1` the “activity change, negative = inhibition” value was 28.5%. For `O=C1CCCN1CCCNc1ncnc2c1[nH]c1ccccc12`, the “activity change, negative = inhibition” value was 13.3%. For `Cc1ccc(OCC(=O)NC(C)c2ccccc2)cc1C` (configuration not stated), the Potency was 5.22 µM (active). For `CCOC(=O)c1cc(NC(=O)c2cccnc2)cc(C(=O)OCC)c1`, the “activity change, negative = inhibition” value was -1.24%.
